# Experimental data from the supplement of paper PMC8728848.
# This is one part of a sample in which the strongest signals are shown more often than they occur.
# What was measured:
# Assay in all cases: glycan array binding signal (z-score within array); higher = stronger binding
# Details in all cases: glycan notation: IUPAC condensed, linker removed
# [1] = molecular target: Fuc(a1-2)Gal(b1-4)GlcNAc(b1-2)Man
# How it was run: (§1)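 Columns mapping to the same glycan were averaged after glycan names were converted to IUPAC-condensed notation. The data come from 3228 arrays in the Consortium for Functional Glycomics database, limited to those with an available protein sequence. Binding is reported as a within-array Z-score averaged across arrays of one protein sequence and across linkers.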
# [2] = molecular target: Fuc(a1-2)Gal(b1-4)GlcNAc(b1-2)Man(a1-3)[Fuc(a1-2)Gal(b1-4)GlcNAc(b1-2)Man(a1-6)]Man(b1-4)GlcNAc(b1-4)GlcNAc
# How it was run: as §1
# [3] = molecular target: Fuc(a1-2)[Gal(a1-3)]Gal(b1-4)GlcNAc(b1-3)GalNAc
# How it was run: as §1
# [4] = molecular target: Fuc(a1-2)[Gal(a1-3)]Gal(b1-4)GlcNAc(b1-6)GalNAc
# How it was run: as §1
# [5] = molecular target: Fuc(a1-2)[GalNAc(a1-3)]Gal(b1-4)GlcNAc(b1-2)Man(a1-3)[Fuc(a1-2)[GalNAc(a1-3)]Gal(b1-4)GlcNAc(b1-2)Man(a1-6)]Man(b1-4)GlcNAc(b1-4)GlcNAc
# How it was run: as §1
# [6] = molecular target: Fuc(a1-3)[Gal(b1-4)]GlcNAc(b1-6)[Gal(b1-3)GlcNAc(b1-3)]Gal(b1-4)Glc
# How it was run: as §1
# [7] = molecular target: Fuc(a1-3)[Gal(b1-4)]GlcNAc6S
# How it was run: as §1
# [8] = molecular target: Gal(a1-3)Gal(b1-3)GlcNAc(b1-6)GalNAc
# How it was run: as §1
# [9] = molecular target: Gal(a1-3)[Gal(a1-4)]Gal(b1-4)GlcNAc
# How it was run: as §1
# Gal(b1-3)GalNAc = molecular target: Gal(b1-3)GalNAc
# How it was run: as §1
# [10] = molecular target: Gal(b1-3)GlcNAc(b1-2)[Gal(b1-3)GlcNAc(b1-6)]Man(a1-6)[Gal(b1-3)GlcNAc(b1-2)Man(a1-3)]Man(b1-4)GlcNAc(b1-4)GlcNAc
# How it was run: as §1
# [11] = molecular target: Gal(b1-3)GlcNAc(b1-3)Gal(b1-4)Glc
# How it was run: as §1
# [12] = molecular target: Gal(b1-4)GlcNAc(b1-2)Man(a1-3)Man(b1-4)GlcNAc(b1-4)GlcNAc
# How it was run: as §1
# [13] = molecular target: Gal(b1-4)GlcNAc(b1-2)Man(a1-3)[GlcNAc(b1-4)][Gal(b1-4)GlcNAc(b1-2)Man(a1-6)]Man(b1-4)GlcNAc(b1-4)GlcNAc
# How it was run: as §1
# [14] = molecular target: Gal(b1-4)GlcNAc(b1-3)Gal(b1-4)GlcNAc(b1-3)Gal(b1-4)GlcNAc(b1-3)Gal(b1-4)GlcNAc(b1-2)Man(a1-3)[Gal(b1-4)GlcNAc(b1-3)Gal(b1-4)GlcNAc(b1-3)Gal(b1-4)GlcNAc(b1-3)Gal(b1-4)GlcNAc(b1-2)Man(a1-6)]Man(b1-4)GlcNAc(b1-4)GlcNAc
# How it was run: as §1
# [15] = molecular target: Gal(b1-4)GlcNAc(b1-3)Gal(b1-4)GlcNAc(b1-3)[Gal(b1-4)GlcNAc(b1-3)Gal(b1-4)GlcNAc(b1-6)]GalNAc
# How it was run: as §1
# [16] = molecular target: Gal3S(b1-4)[Fuc(a1-3)]Glc6S
# How it was run: as §1
# [17] = molecular target: GalNAc(b1-3)Gal(a1-6)Gal(b1-4)Glc
# How it was run: as §1
# GalNAc3S(b1-4)GlcNAc = molecular target: GalNAc3S(b1-4)GlcNAc
# How it was run: as §1
# GlcA(b1-3)GlcNAc = molecular target: GlcA(b1-3)GlcNAc
# How it was run: as §1
# [18] = molecular target: GlcNAc(a1-3)Gal(b1-4)GlcNAc
# How it was run: as §1
# [19] = molecular target: GlcNAc(a1-4)Gal(b1-4)GlcNAc(b1-3)Gal(b1-4)[Fuc(a1-3)]GlcNAc(b1-3)Gal(b1-4)[Fuc(a1-3)]GlcNAc
# How it was run: as §1
# [20] = molecular target: GlcNAc(b1-2)[GlcNAc(b1-4)]Man(a1-3)[GlcNAc(b1-4)][GlcNAc(b1-2)[GlcNAc(b1-6)]Man(a1-6)]Man(b1-4)GlcNAc(b1-4)[Fuc(a1-6)]GlcNAc
# How it was run: as §1
# GlcNAc(b1-3)Fuc = molecular target: GlcNAc(b1-3)Fuc
# How it was run: as §1
# [21] = molecular target: GlcNAc(b1-3)Gal(b1-3)GalNAc
# How it was run: as §1
# [22] = molecular target: GlcNAc(b1-3)Gal(b1-4)GlcNAc(b1-3)Gal(b1-4)GlcNAc(b1-3)GalNAc
# How it was run: as §1
# GlcNAc(b1-4)GlcNAc = molecular target: GlcNAc(b1-4)GlcNAc
# How it was run: as §1
# [23] = molecular target: GlcNAc6S(b1-3)Gal(b1-4)GlcNAc
# How it was run: as §1
# Man(b1-4)GlcNAc = molecular target: Man(b1-4)GlcNAc
# How it was run: as §1
# [24] = molecular target: Neu5Ac(a2-3)Gal(b1-3)GalNAc(b1-4)[Neu5Ac(a2-8)Neu5Ac(a2-3)]Gal(b1-4)Glc
# How it was run: as §1
# [25] = molecular target: Neu5Ac(a2-3)Gal(b1-3)[Neu5Ac(a2-6)]GlcNAc(b1-3)[Fuc(a1-3)[Gal(b1-4)]GlcNAc(b1-6)]Gal(b1-4)Glc
# How it was run: as §1
# [26] = molecular target: Neu5Ac(a2-3)Gal(b1-3)]Neu5Ac(a2-3)Gal(b1-4)]GlcNAc
# How it was run: as §1
# [27] = molecular target: Neu5Ac(a2-3)Gal(b1-4)[Fuc(a1-3)]GlcNAc(b1-3)Gal
# How it was run: as §1
# [28] = molecular target: Neu5Ac(a2-6)Gal(b1-4)GlcNAc(b1-2)Man(a1-6)[Gal(b1-4)GlcNAc(b1-2)Man(a1-3)]Man(b1-4)GlcNAc(b1-4)GlcNAc
# How it was run: as §1
# [29] = molecular target: Neu5Ac(a2-6)Gal(b1-4)GlcNAc(b1-2)Man(a1-6)[Man(a1-3)]Man(b1-4)GlcNAc(b1-4)GlcNAc
# How it was run: as §1
# [30] = molecular target: Neu5Ac(a2-6)Gal(b1-4)GlcNAc(b1-3)Gal(b1-4)GlcNAc(b1-3)Gal(b1-4)GlcNAc(b1-2)Man(a1-3)[Neu5Ac(a2-6)Gal(b1-4)GlcNAc(b1-3)Gal(b1-4)GlcNAc(b1-3)Gal(b1-4)GlcNAc(b1-2)Man(a1-6)]GalNAc
# How it was run: as §1
# [31] = molecular target: Neu5Ac(a2-8)Neu5Ac(a2-3)Gal(b1-4)Glc
# How it was run: as §1
# [32] = molecular target: Neu5Ac(a2-8)Neu5Ac(a2-3)Gal(b1-4)GlcNAc
# How it was run: as §1
# [33] = molecular target: Neu5Ac(a2-8)Neu5Ac(a2-8)Neu5Ac(a2-8)Neu5Ac(a2-3)[GalNAc(b1-4)]Gal(b1-4)Glc
# How it was run: as §1
binder,measurement,setting,value
FGFR2-Fc (protein) MVNVTDAISSGDDEDDTDGAEDFVSENSNNKRAPYWTNTEKMEKRLHAVPAANTVKFRCPAGGNPMPTMRWLKNGKEFKQEHRIGGYKVRNQHWSLIMESVVPSDKGNYTCVVENEYGSINHTYHLDVVERSPHRPILQAGLPANASTVVGGDVEFVCKVYSDAQPHIQWIKHVEKNGSKYGPDGLPYLKVLKHSGINSSNAEVLALFNVTEADAGEYICKVSNYIGQANQSAWLTVLPKQQAPGREKEITASPDYLETRPLEQKLISEEDLAANDILDYKDDDDKV,glycan array binding signal (z-score),[1],0.252
same,glycan array binding signal (z-score),[2],-0.068
same,glycan array binding signal (z-score),[3],0.523
same,glycan array binding signal (z-score),[4],-0.635
same,glycan array binding signal (z-score),[5],0.034
same,glycan array binding signal (z-score),[6],-0.327
same,glycan array binding signal (z-score),[7],1.73
same,glycan array binding signal (z-score),[8],-0.722
same,glycan array binding signal (z-score),[9],0.989
same,glycan array binding signal (z-score),Gal(b1-3)GalNAc,0.236
same,glycan array binding signal (z-score),[10],0.991
same,glycan array binding signal (z-score),[11],-0.488
same,glycan array binding signal (z-score),[12],-0.054
same,glycan array binding signal (z-score),[13],-0.552
same,glycan array binding signal (z-score),[14],1.4
same,glycan array binding signal (z-score),[15],0.9
same,glycan array binding signal (z-score),[16],1.35
same,glycan array binding signal (z-score),[17],-0.126
same,glycan array binding signal (z-score),GalNAc3S(b1-4)GlcNAc,-0.098
same,glycan array binding signal (z-score),GlcA(b1-3)GlcNAc,-0.356
same,glycan array binding signal (z-score),[18],22.2
same,glycan array binding signal (z-score),[19],1.49
same,glycan array binding signal (z-score),[20],0.045
same,glycan array binding signal (z-score),GlcNAc(b1-3)Fuc,0.448
same,glycan array binding signal (z-score),[21],-0.02
same,glycan array binding signal (z-score),[22],0.549
same,glycan array binding signal (z-score),GlcNAc(b1-4)GlcNAc,-0.264
same,glycan array binding signal (z-score),[23],0.175
same,glycan array binding signal (z-score),Man(b1-4)GlcNAc,0.038
same,glycan array binding signal (z-score),[24],-0.349
same,glycan array binding signal (z-score),[25],0.595
same,glycan array binding signal (z-score),[26],-0.115
same,glycan array binding signal (z-score),[27],1.09
same,glycan array binding signal (z-score),[28],0.258
same,glycan array binding signal (z-score),[29],-0.126
same,glycan array binding signal (z-score),[30],1.17
same,glycan array binding signal (z-score),[31],-0.492
same,glycan array binding signal (z-score),[32],-0.139
same,glycan array binding signal (z-score),[33],0.963
